# PubChem BioAssay (Tox21)
# Unmarked numbers belong to inactive results. Active and inactive are the calls of the source. Calls come from the whole dose curve; as a rule, active = well fitted curve in the direction sought with a large enough effect in the repeat runs; inconclusive = weak or mixed curves; inactive = flat fitted curve, though single readings scatter.
# Assay: qHTS assay to test for compound auto fluorescence at 460 nm (blue) in HepG2 cells (AID 720687)
# Settings: autofluorescence 405/460 nm, 1 h; series mostly up to 91.3 µM
# Summary of the method: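 Cells (2,000/well in MEM with 10% FBS) attached overnight at 37 C, then were exposed to compound or DMSO for 1 hr at 37 C, 5% CO2. Fluorescence read at Ex/Em 405/460 nm, expressed as triamterene-equivalent signal.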
# % is set by controls: 0 for no effect and ±100 for the full control effect.
SMILES,outcome,"fluorescence, % of fluorescent control"
CCCCc1ccc(O)cc1,inactive,
O=NN1CCCCC1,inactive,
CC(=O)[C@H]1CC[C@H]2[C@@H]3CC[C@H]4C[C@H](O)CC[C@]4(C)[C@H]3C(=O)C[C@]12C,inactive,
O=NN1CCN(N=O)CC1,inactive,
ClCCOCOCCCl,inactive,
COc1cccc2c1cc([N+](=O)[O-])c1c(C(=O)O)cc3c(c12)OCO3,inactive,
N#CCBr,inactive,
C[C@H]1CCC[C@H](O)CCCCCc2cc(O)cc(O)c2C(=O)O1,inactive,
CC1=C(C(=O)Nc2ccccc2)S(=O)(=O)CCO1,inactive,
CC(C)CC(N(C)C)C1(c2ccc(Cl)cc2)CCC1 (stereo not given),inactive,
CC(=O)C(Cl)Cl,inactive,
CC(COc1ccc(Oc2ccccc2)cc1)Oc1ccccn1 (stereo not given),inactive,
CC(C)[N+](=O)[O-],inactive,
CCOP(=S)(OCC)Oc1nc(Cl)n(C(C)C)n1,inactive,
COc1ccc2c(c1OC)CN1CCc3cc4c(cc3C1C2)OCO4 (stereo not given),,0.229% [at 18.6 µM]
CCNc1nc(NC(C)C)nc(OC)n1,inactive,
COC(=O)c1ccccc1S(=O)(=O)NC(=O)N(C)c1nc(C)nc(OC)n1,inactive,
C=CCC1=C(C)[C@@H](OC(=O)[C@@H]2[C@@H](C=C(C)C)C2(C)C)CC1=O,inactive,
CCCCOC(=O)c1ccccc1N,inactive,
[As]#[In],inactive,
CN1CCC(O)(c2ccc(F)cc2)C(C(=O)c2ccc(F)cc2)C1 (stereo not given),inactive,
CCCCOP(=O)(O)OCCCC,inactive,
O=C(NCO)NCO,inactive,
CCS(=O)(=O)CCSP(=O)(OC)OC,inactive,
CNC(=O)O/N=C(\C)SC,inactive,
